Experimental findings from PubChem BioAssay AID743103 (Vanderbilt Specialized Chemistry Center, 2013) are described below.

Structures are written as SMILES. The source made the active and inactive calls. No rule for the calls is given here.

In this assay the target is Muscarinic acetylcholine receptor M3 (Homo sapiens) (UniProt P20309). Briefly: off-target M3 muscarinic calcium response – cell-based, CHO-K1 hM3, Fluo-4 calcium flux, ACh EC20, counter-screen for M5 NAM project (AID 743103). To be noted: series mostly up to 30 µM.
Regarding `O=C(c1cc(F)cc(F)c1)N1CCN2C(=O)c3ccccc3C12c1ccc(Cl)cc1` (stereo not given), the result was inactive.
`O=C(c1ccc(F)c(F)c1)N1CCN2C(=O)c3ccccc3C12c1ccccc1` (stereo not given): the result was inactive.
Regarding `O=C(c1ccc(F)cc1)N1CCN2C(=O)c3ccccc3C12c1ccccc1` (stereo not given), the result was inactive.
For the compound `O=C(c1ccc(F)c(F)c1)N1CCN2C(=O)c3ccccc3[C@@]12c1ccc(Cl)cc1`, the result was inactive.
Under `O=C(c1ccc(F)c(F)c1)N1CCN2C(=O)c3ccccc3C12c1ccc(Cl)cc1` (stereo not given) stands “inactive”.
